# In the library only some 2.4% were active in any assay of this set; here they are far more common.
# D2 antagonist: antagonists of human D2 dopamine receptor. HEK293 TREx D2 cells, calcium flux, dopamine EC80. inhibition, % at 10 µM. 340,000 compounds, 2% hits. P14416. AID 485344; in the data active = inhibition above about 30%; inactive = below that, where a call was filed; note: 0% is about no effect
# Target sequence (P14416 whole entry, looked up): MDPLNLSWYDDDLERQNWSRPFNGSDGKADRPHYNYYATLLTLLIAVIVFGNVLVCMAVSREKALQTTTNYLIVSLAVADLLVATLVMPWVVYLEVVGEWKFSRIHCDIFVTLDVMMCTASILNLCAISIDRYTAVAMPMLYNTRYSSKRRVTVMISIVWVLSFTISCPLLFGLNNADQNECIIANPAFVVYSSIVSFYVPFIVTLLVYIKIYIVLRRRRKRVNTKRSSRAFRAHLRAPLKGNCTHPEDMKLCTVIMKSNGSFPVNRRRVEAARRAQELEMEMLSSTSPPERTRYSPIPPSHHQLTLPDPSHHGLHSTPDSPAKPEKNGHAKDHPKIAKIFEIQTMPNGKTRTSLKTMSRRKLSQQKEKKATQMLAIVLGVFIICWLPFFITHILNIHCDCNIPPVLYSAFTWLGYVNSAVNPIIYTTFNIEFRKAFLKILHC
#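 Antagonism is scored as inhibition of an EC80 dopamine-evoked calcium signal in a force-coupled, tetracycline-inducible HEK293 T-REx D2 line, with compound present 180 s before agonist.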
# D2 PAM-1: D2 dopamine receptor (human) potentiation | 340,000 compounds, 0.34% hits | P14416 | potentiation, % at 10 µM | HEK293 T-REx D2, calcium flux, EC20 dopamine potentiation;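 active = potentiation over 3 SD above the plate norm, cut at about 30% in these data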; note: 0% is about no effect
#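 Tetracycline-induced HEK293 T-REx cells force-coupled to calcium signalling expressed D2; compounds were pin-added after a 10 s baseline, read kinetically 180 s, then an EC20 dopamine challenge followed with a further 180 s calcium read.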
# D2 ag-1: human D2 receptor agonism in beta-arrestin assay; DiscoveRx PathHunter D2 beta-arrestin, luminescence, 90 min; 100% = 57 uM dopamine signal; activation, % (concentration not given with the values); 360,000 compounds, 0.084% hits; in the data active = activation above about 40%
#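 DiscoveRx PathHunter D2 beta-arrestin cells (2,100/well) attached overnight, then compound-stimulated 90 min at 37 C in HBSS/10 mM HEPES/0.1% Tween-20 buffer; beta-galactosidase complementation read by luminescence after 1 h at ambient temperature. Dopamine 57 uM final (EC100) as control.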
# D2 PAM-2: positive allosteric modulators of human D2 dopamine receptor; potentiation, % (no concentration beside the values); DiscoveRx D2 beta-arrestin cells, luminescence, 90 min; 100% = 57 uM dopamine signal; P14416; 360,000 compounds, 0.23% hits; in the data active = potentiation above about 50%
#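 PathHunter D2 cells, attached overnight at 37 deg C, received compound in DMSO plus dopamine at EC20 (50 nM final) for 90 min at 37 deg C. Beta-arrestin recruitment was read as luminescence after 1 h with detection reagent at ambient temperature.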
# D2 ag-2: activates the human D2 dopamine receptor. P14416. HEK293 T-REx D2 cells, calcium flux agonist mode. activation, % at 2 µM. 340,000 compounds, 0.53% hits. AID 485358;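 active = activation over 3 SD above normal in the single-dose calcium agonist read, cut at about 30% in these data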; note: 0% is about no effect
#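 Agonism is scored from calcium flux in a force-coupled, inducible HEK293 cell line expressing D2, read kinetically for 180 s after compound addition against dopamine controls.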
# The depositor's hits bear a star; . = no result shown.
SMILES,D2 antagonist,D2 PAM-1,D2 ag-1,D2 PAM-2,D2 ag-2
CCOc1ccccc1C(=O)N1CCC(c2nc3ccccc3o2)CC1,.,-6,.,.,2
O=C(c1cccc(S(=O)(=O)N2CCCCC2)c1)N1CCOCC1,10,-1,-3,-13,0
C=CCOc1ccc(/C=C/C(=O)OCC(=O)NCC2CCCCC2)cc1,5,14,-2,-33,-1
CCOC(=O)COn1c(-n2nc(C)cc2C)nc2ccccc2c1=O,33*,-8,-2,-3,-4
CCOc1ccccc1N1CCN(CC(O)COCc2cccs2)CC1 (stereo not given),68*,-28,-3,-19,8
COc1ccc(CCNC(=O)c2cc3sccc3n2Cc2ccc(Cl)cc2)cc1OC,.,-4,.,.,.
COc1ccc(C(C)=O)cc1COC(=O)CSCC(=O)Nc1ccc(C)cc1,30*,-27,-4,-31,-1
O=C(Nc1cccc(F)c1)Nc1ccccn1,87*,-23,-4,-10,0
CC(=O)Nc1ccc(NC(=O)CSc2nnc(NC(=O)Cc3ccc(F)cc3)s2)cc1,34*,-21,-2,-6,0
O=C(NCc1ccccc1)c1ccc(C(=O)NCc2ccccc2)cc1,.,.,4,3,.
Brc1ccc(Oc2ncc(CN3CCOCC3)s2)cc1,7,-3,-1,-26,0
CCOc1ccc(NC(=O)CCn2c(=O)[nH]c3ccsc3c2=O)cc1,2,36*,0,2,1
Nc1cc(Cl)nnc1Cl,36*,8,-2,0,1
Cn1nnnc1Sc1ncnc2scc(-c3ccccc3)c12,5,7,-5,-3,0
c1ccc(CC2CCN(Cc3ccccn3)CC2)cc1,30*,-14,-4,-20,0
Cc1cnc(C(=O)Nc2ccc(S(=O)(=O)N(C(C)C)C(C)C)cc2)cn1,27,3,4,-3,0
COc1cc(Nc2nc3c(S(=O)(=O)c4ccc(C)c(C)c4)nnn3c3ccsc23)cc(OC)c1,.,-1,.,.,1
COc1cc2c(cc1OC)C1Cc3ccc(OC)c(OC)c3CN1CC2 (stereo not given),80*,-22,-4,-47,5
O=C(O)c1ccc(-c2ccc(/C=c3/sc4nc5ccccc5n4c3=O)o2)cc1Cl,34*,-2,-2,-3,48*
Cc1ccc(C(=O)NNC2=Nc3cccc4cccc2c34)cc1,71*,-25,-3,-25,0
CS(=O)(=O)c1ccc(C(=O)OC2CCOC2=O)cc1[N+](=O)[O-] (stereo not given),6,-2,-2,-1,-2
COc1ccccc1CNC(=O)c1c2c(nc3ccccc13)C(=O)N(C1CCCCC1)C2,.,-3,.,.,2
Cc1ccc(S(=O)(=O)N2CCOCC2)cc1C(=O)OC(C)C(=O)c1ccccc1 (stereo not given),37*,-2,-4,-3,-1
CC(=O)N1CCN(C(=O)CCc2nc3ccccc3c(=O)[nH]2)CC1,.,.,-3,-9,.
O=S(=O)(c1ccc2nc(-c3ccco3)c(-c3ccco3)nc2c1)N1CCOCC1,-2,17,4,56*,-2
SMILES,D2 antagonist,D2 PAM-1,D2 ag-1,D2 PAM-2,D2 ag-2
Cc1c(NC(=O)c2ccc(Br)o2)c(=O)n(-c2ccccc2)n1C,-5,31*,-3,-2,-1
COc1ccc(NC(=O)c2ccc(-c3ccccc3Cl)o2)cc1,42*,-17,-3,-25,-1
CCn1c(/C=C/N(C(C)=O)c2ccccc2)[n+](CC)c2ccc(Cl)cc21,-5,-1,-2,-17,2
COc1ccc(-c2nc(NC(=O)c3ccco3)sc2C)cc1,.,.,-1,-3,.
c1ccc2c(c1)CCc1c-2nc2ccccc2c1N1CCOCC1,37*,-14,-4,-16,1
O=C1CN(C(=O)COc2ccc(Cl)cc2)C(c2ccc(F)cc2)c2cc(Br)ccc2N1 (stereo not given),.,24,.,.,1
Cc1nn(Cc2ccccc2Cl)c2sc(C(=O)Nc3nccs3)cc12,38*,-9,3,8,-2
CCCCOC(=O)/C(=C/C=C/c1ccccc1)NC(=O)c1ccccc1,11,.,0,-9,0
Cn1nnnc1Sc1ccc([N+](=O)[O-])cc1Cl,-18,2,7,19,1
Cc1ccccc1OCCCCN1CCCCC1,50*,-16,-6,-20,1

# Bioassay records from PubChem BioAssay.
